Screening data deposited in PubChem BioAssay by several laboratories.
SENP8 block-1: SENP8 (human) protease inhibition; recombinant SENP8, Nedd8 substrate fluorescence; inhibition, % at 20 µM; 0.64% of 360,000 active; AID 602440; in the data active = inhibition mostly above about 40%, no sharp cut-off; inactive = mostly below about 27%
Target sequence (Q96LD8 whole entry, looked up): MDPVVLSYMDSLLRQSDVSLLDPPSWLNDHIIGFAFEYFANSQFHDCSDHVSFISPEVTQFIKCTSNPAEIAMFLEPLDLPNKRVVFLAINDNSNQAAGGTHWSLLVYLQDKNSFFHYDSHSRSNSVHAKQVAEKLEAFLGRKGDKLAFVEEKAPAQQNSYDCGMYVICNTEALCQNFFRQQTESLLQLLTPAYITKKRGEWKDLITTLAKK
SENP7 block: SENP7 protease inhibition; Q9BQF6; inhibition, % at 5 µM; 1.5% of 330,000 active; recombinant SENP7, Z-RLRGG-aminoluciferin luminescence, 40 min;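 active = inhibition above about 50% at the single test dose, limit read from the data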;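 also: plate controls were DMSO with enzyme for no effect and no enzyme buffer wells for full effect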
SENP6 inh: blocks the human protease SENP6 | Q9GZR1 | Recombinant SENP6 catalytic domain, aminoluciferin luminescence | inhibition, % at 10 µM | 1.8% of 330,000 active;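 active = inhibition above about 50% at the single tested dose, limit read from the data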;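 also: plate controls were DMSO wells with enzyme for no effect and DMSO wells lacking enzyme for full effect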
Platelet DG rel: modulates dense granule release in human platelets | human platelet-rich plasma, SFLLRN dense granule ATP release, luminescence | inhibition, %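 (compounds screened at 7.5 µM in platelet-rich plasma)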 | 0.22% of 300,000 active;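 active = mean replicate score, as percent of positive control, at or above 50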
SENP8 block-2: blocks the human protease SENP8; AID 2540; 1.2% of 330,000 active; purified SENP8, Z-RLRGG-aminoluciferin cleavage, luminescence; inhibition, % at 10 µM; in the data active = inhibition above about 50%
SENP8 confirm: human SENP8 inhibition, confirmed; Recombinant SENP8, Z-RLRGG-aminoluciferin luminescence, 60 min; 40% of 6,200 active; shares compounds with SENP7 block; inhibition, % at 12.5 µM;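 active = mean inhibition across replicates above about 50%, limit read from the data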
SENP6 confirm: human SENP6 inhibition, confirmed; shares compounds with SENP7 block; recombinant SENP6, Z-RLRGG-aminoluciferin luminescence; inhibition, % at 12.5 µM; 58% of 6,200 active
SENP7 confirm: confirmation of human SENP7 protease inhibitors; inhibition, % at 12.5 µM; AID 488917; 69% of 6,200 active; shares compounds with SENP7 block; recombinant SENP7, Z-RLRGG-aminoluciferin luminescence, 40 min
Casp3 SENP sel: inhibits human caspase-3 in SENP selectivity test. inhibition, % at 12.5 µM. purified caspase-3, Z-DEVD-aminoluciferin luminescence, 60 min. shares compounds with SENP7 block. 60% of 6,200 active;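 active = mean inhibition above about 50%, limit read from the data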;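 also: plate controls were enzyme with DMSO for no effect and wells without caspase-3 for full effect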
Target sequence (P42574 28-227 limits assumed): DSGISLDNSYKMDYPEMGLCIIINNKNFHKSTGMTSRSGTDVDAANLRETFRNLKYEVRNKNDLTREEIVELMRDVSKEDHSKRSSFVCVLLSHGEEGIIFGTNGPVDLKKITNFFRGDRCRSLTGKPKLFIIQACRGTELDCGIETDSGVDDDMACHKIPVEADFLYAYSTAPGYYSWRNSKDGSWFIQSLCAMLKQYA
SENP luc ctr: luminescence interference (SENP counter-screen); shares compounds with SENP7 block; Pre-incubated SENP8/Z-RLRGG-aminoluciferin, luciferase luminescence interference; inhibition, % at 12.5 µM; 39% of 6,200 active; AID 488919;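 active = mean inhibition above about 50% when retested at one dose, limit read from the data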;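 also: plate controls were DMSO wells with completed reaction for no effect and substrate without enzyme for full effect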
An asterisk follows results filed as active; i = inactive; . = no result shown. Sampled rows, rich in hits. Any-hit rate of the full collection: about 2.4%.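 The calls were made as follows, unless noted: active = mean inhibition above about 50% in the one-dose retest (limit read from the data); inactive = the rest.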

SMILES	SENP8 block-1	SENP7 block	SENP6 inh	Platelet DG rel	SENP8 block-2	SENP8 confirm	SENP6 confirm	SENP7 confirm	Casp3 SENP sel	SENP luc ctr
Cc1ccccc1N(C)S(=O)(=O)c1nnc(NC(=O)c2ccco2)s1	-175	4	-6	-8	5	.	.	.	.	.
N#C/C(=C\c1ccc(O)cc1)c1nc2ccccc2o1	-83	63*	84*	6	74*	81*	80*	93*	62*	74*
Cc1ccc2c(c1)C(N1CCCC1=O)CC(c1ccco1)N2 (centres undefined)	-473	-8	94*	14	95*	22	82*	100*	95*	17
O=C(Cc1cccs1)NCc1ccccc1Br	12	-6	12	-6	-14	.	.	.	.	.
NC(=O)C1CCN(C(=O)CCNS(=O)(=O)c2ccccc2F)CC1	15	-5	-9	.	2	.	.	.	.	.
Cc1cc(C)c2c(c1)C(=O)/C(=C/c1ccc(C(=O)O)cc1)CC2	10	5	92*	8	75*	62*	51*	53*	58*	19
O=C(CCC(=O)N(CC(=O)NC1CCCC1)Cc1cccs1)Nc1nccs1	4	1	-3	1	-4	.	.	.	.	.
CNc1cncc(-c2cccc(C(=O)NC3CC3)c2)n1	i	.	.	.	.	.	.	.	.	.
Oc1[nH]c2ccccc2c1N=Nc1ccccc1	50*	80*	88*	4	73*	40	73*	94*	62*	7
CCCc1cc(=O)[nH]c(SCC(=O)NC2CCCc3ccccc32)n1 (centres undefined)	15	-7	2	-1	5	.	.	.	.	.
O=C(Cc1ccccc1)N/N=C/c1cc(Br)cc(Br)c1O	-207	-1	-19	-1	-4	.	.	.	.	.
COc1ccc(C(CNC(=O)c2cccc(NC(=O)c3cccs3)c2)N2CCCC2)cc1 (centres undefined)	24	-7	-5	.	-10	.	.	.	.	.
CC(=O)c1cnc(Nc2cccc(Cl)c2Cl)s1	-270	48	53*	-5	41	62*	58*	86*	61*	5
O=C(Nc1ccc(Cl)cc1[N+](=O)[O-])c1ccc2c(c1)OCCO2	9	64*	17	3	-16	15	10	8	6	-5
O=C1OC(COCC#Cc2ccccc2)CN1c1ccccc1 (centres undefined)	19	.	.	.	.	.	.	.	.	.
O=C(CCC(=O)N1CCCC(Nc2ccccc2)C1)c1ccc(F)cc1 (centres undefined)	11	2	20	-12	-5	.	.	.	.	.
CC(=O)Nc1ccc(CN(C)c2c(C)nc3ccc(C(=O)NCCCn4ccnc4)cn23)cc1	17	.	.	.	.	.	.	.	.	.
Cc1ccc(OCC(O)CN2CCOCC2)cc1 (centres undefined)	1	17	-18	-5	-1	.	.	.	.	.
CC(=O)N1CCN(C(c2ccccc2)c2nnnn2C(C)(C)C)CC1 (centres undefined)	11	.	.	.	.	.	.	.	.	.
CCCCN(C)C(=O)c1ccc2c(c1)S(=O)(=O)c1ccccc1C2=O	12	-1	-6	-28	1	.	.	.	.	.
O=C(O)c1cccc(Nc2ncnc3c2cnn3-c2ccccc2)c1	-43	90*	97*	6	90*	95*	95*	101*	50	92*
O=C(CC(Nc1ccc(F)cc1)C(=O)O)c1ccccc1 (centres undefined)	-30	74*	96*	11	83*	69*	82*	91*	83*	31
CC(C)Oc1ccc(NC(=O)Oc2ccccc2)cc1	13	-1	88*	43	80*	1	100*	103*	98*	94*
[O-][n+]1c(/C=C/c2ccccc2)ccc2ccccc21	-36	68*	77*	27	11	92*	92*	100*	91*	89*
CC(=O)Nc1nc2ccc(-c3nc4ccccc4o3)cc2s1	-495	64*	-2	-2	24	20	16	20	12	-3
SMILES	SENP8 block-1	SENP7 block	SENP6 inh	Platelet DG rel	SENP8 block-2	SENP8 confirm	SENP6 confirm	SENP7 confirm	Casp3 SENP sel	SENP luc ctr
O=C(NNC(=S)Nc1cccc2ccccc12)c1cccc(Br)c1	-84	16	4	6	18	.	.	.	.	.
CCc1cccc(NC(=O)C2CCN(S(=O)(=O)c3ccc4c(c3)NC(=O)CO4)CC2)c1	-4	4	1	-5	9	.	.	.	.	.
C=CC(=O)Oc1ccc(N2Cc3ccccc3C2=O)cc1	1	-1	11	12	17	.	.	.	.	.
Cc1cc(C(=O)Nc2ccc(C(=O)O)cc2)c(C)o1	7	74*	80*	-2	68*	-6	61*	88*	91*	65*
O=C1c2ccccc2C(=O)N1CCSc1ccccc1	20	41	60*	-5	8	26	25	72*	50	48
O=C(Nc1ccc2c(c1)CCC2)c1cnccn1	6	47	52*	15	35	55*	52*	83*	77*	29
COc1cc(/C=C2\C(=O)N(c3ccc(S(N)(=O)=O)cc3)N=C2C)ccc1OC(=O)c1ccco1	57*	70*	76*	-3	26	12	35	-2	5	-1
Cc1cccc(/C=C/C(=O)c2ccc(N3CCOCC3)cc2)c1	.	92*	89*	-3	84*	30	34	35	55*	80*
O=C(Cc1c[nH]c2ccccc12)NCc1ccccc1F	5	-2	-3	3	-10	.	.	.	.	.
O=C(c1ccccc1)N1CCN(C(=O)c2cccnc2)CC1	8	-4	2	3	9	.	.	.	.	.
COc1ccccc1C(=O)Nc1ccc2c(c1)OCCO2	13	43	53*	12	16	32	30	71*	69*	52*
O=C(O)CCC(=O)c1ccc2c(c1)OCCO2	-5	5	3	-4	-2	.	.	.	.	.
COc1ccc(-c2nc(-c3ccc(Br)o3)no2)cc1	4	70*	49	22	25	6	12	11	27	9
CCOC(=O)N1CCN(C(=O)c2cc3ccc(OC)cc3[nH]2)CC1	-2	1	-8	-2	-4	.	.	.	.	.
CCOc1ccc(C2(C)NC(=O)N(CCN(C)C)C2=O)cc1 (centres undefined)	-1	-1	1	-1	9	.	.	.	.	.
O=C(Nc1ccc2c(c1)OCO2)c1ccc(Br)o1	10	7	65*	15	58*	10	65*	90*	82*	67*
